For 13 molecules, z-score and composite z-score results are on record in PubChem BioAssay.

The structures appear in SMILES notation. Activity calls are given as the source filed them. Unless noted, the rule behind the calls is not given here.

The nature of test [1]: HepG2 liver cancer cell viability effects, profiling panel, resazurin fluorescence, 24 h, PK04 Diversity Set (AID 1172). Note: test concentration not given here. Particulars: higher = more signal. For orientation: Alamar Blue is a resazurin reagent that responds to reducing activity.
Test [2] can be described thus: basal S. cerevisiae growth modulation, no modifier, primary screen, OD600, strain BY4716, 24 h, basal condition (AID 1173). Particulars: OD600, 24 h, higher = more signal, called active from +8 up or from −8 down.
A short description of test [3]: MM1S myeloma cell viability, profiling panel, resazurin fluorescence, basal, 24 h, PK04 Diversity Set (AID 1174).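 Note: MM1S multiple myeloma cell line; test concentration not given here.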 Particulars: higher = more signal, called active from +8 up or from −8 down.
In test [4] the target is Dihydroorotate dehydrogenase (quinone), mitochondrial (Plasmodium falciparum (isolate 3D7)) (UniProt Q08210). Description: PfDHODH enzyme inhibitors, primary screen, biochemical, C-terminal His tag, absorbance 600 nm (AID 1175).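 Note: recombinant parasite enzyme with a five histidine tag at its C terminus; test concentration not given here.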 Particulars: DCIP absorbance 600 nm, higher = more signal, called active from +8 up or from −8 down.
Dihydroorotate dehydrogenase (quinone), mitochondrial (Plasmodium falciparum (isolate 3D7)), sequence (Q08210 whole entry, looked up): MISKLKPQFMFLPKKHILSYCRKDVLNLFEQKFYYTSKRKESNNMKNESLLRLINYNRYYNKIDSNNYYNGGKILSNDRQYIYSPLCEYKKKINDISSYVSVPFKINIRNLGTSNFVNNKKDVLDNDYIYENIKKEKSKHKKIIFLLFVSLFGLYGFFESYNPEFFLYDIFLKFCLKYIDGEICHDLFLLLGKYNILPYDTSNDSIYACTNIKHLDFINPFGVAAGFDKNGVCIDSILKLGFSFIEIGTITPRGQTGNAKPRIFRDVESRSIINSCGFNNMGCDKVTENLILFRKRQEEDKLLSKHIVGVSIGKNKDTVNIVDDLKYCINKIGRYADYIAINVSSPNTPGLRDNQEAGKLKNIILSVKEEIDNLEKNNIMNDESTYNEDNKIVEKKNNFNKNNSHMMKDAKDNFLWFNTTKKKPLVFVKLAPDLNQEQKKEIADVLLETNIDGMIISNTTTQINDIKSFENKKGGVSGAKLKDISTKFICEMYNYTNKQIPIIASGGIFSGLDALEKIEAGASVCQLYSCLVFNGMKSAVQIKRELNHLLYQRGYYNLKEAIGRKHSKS
Test [5] in a line: P. aeruginosa biofilm formation inhibitors, primary screen, strain PAO1, LB-PBS medium, absorbance 600 nm (AID 1176). Note: test concentration not given here. Particulars: P. aeruginosa PAO1 growth/biofilm, A600, 12 h; higher = more signal.
Test [6] is described as follows: S. cerevisiae RM11-1a growth modifiers, primary screen, strain RM11-1a, OD600, basal, 24 h (AID 1177).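 Note: cultures grown under basal conditions with no added stressor; test concentration not given here.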 Particulars: OD600, 24 h, higher = more signal, called active from +8 up or from −8 down.
The nature of test [7]: E. coli acrAB mutant growth effects, primary screen, E. coli filamentation inducers, strain DRC39, OD650, 24 h (AID 1178).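 Note: growth measured as culture turbidity by optical density at 650 nm; test concentration not given here.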 Particulars: higher = more signal, called active from +8 up or from −8 down.
A short description of test [8]: E. coli acrAB mutant growth effects, primary screen, E. coli filamentation inducers, strain DRC39, OD650, 48 h (AID 1179).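 Note: screen aims at cell division blockers that make cells filament.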 Particulars: E. coli DRC39 delta-acrAB growth, higher = more signal, called active from +8 up or from −8 down.
Test [9] is described as follows: RPMI8226 myeloma cell viability, profiling panel, resazurin fluorescence, basal, 24 h, PK04 Diversity Set (AID 1180).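 Note: RPMI8826 multiple myeloma cell line at 5000 cells per well; test concentration not given here.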 Particulars: higher = more signal.
Test [10] deals with E3 ubiquitin-protein ligase XIAP (Homo sapiens) (UniProt P98170). Description: XIAP binders, primary screen, biophysical, small-molecule microarray, fluorescence 635 nm (AID 1181).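 Note: score merges 667 nm emission and signal to noise over triplicate slides.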 Particulars: small-molecule microarray binding, higher = more signal.
E3 ubiquitin-protein ligase XIAP (Homo sapiens), sequence (P98170 whole entry, looked up): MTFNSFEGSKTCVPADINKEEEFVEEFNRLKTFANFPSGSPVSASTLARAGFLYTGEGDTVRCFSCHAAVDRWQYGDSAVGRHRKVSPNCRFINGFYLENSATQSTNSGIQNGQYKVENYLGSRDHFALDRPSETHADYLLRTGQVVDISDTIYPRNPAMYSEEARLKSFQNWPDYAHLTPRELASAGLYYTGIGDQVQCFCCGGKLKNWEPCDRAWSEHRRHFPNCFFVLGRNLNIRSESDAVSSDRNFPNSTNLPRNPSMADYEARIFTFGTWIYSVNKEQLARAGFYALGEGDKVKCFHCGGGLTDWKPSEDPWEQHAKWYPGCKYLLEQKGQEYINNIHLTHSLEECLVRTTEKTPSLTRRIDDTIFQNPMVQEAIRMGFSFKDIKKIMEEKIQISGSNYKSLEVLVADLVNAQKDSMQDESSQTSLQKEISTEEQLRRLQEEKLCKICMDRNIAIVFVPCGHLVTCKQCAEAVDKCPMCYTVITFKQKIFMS

As to `C[n+]1ccc(-c2ccc(CO)cc2)cc1`, the z-score is -0.557 in test [1]; 0.11 (inactive) in [2]; -0.404 (inactive) in test [3]; -0.407 (inactive) in test [5]; -0.142 (inactive) in [6]; 0.207 (inactive) in test [7]. Further, the z-score in test [8] was -0.0742 (inactive); in test [9] it was -0.674. Besides, the figures for the composite z-score in test [4] and in test [10] were -10 (active) and 0.433, respectively.

With `COC(=O)[C@H]1[C@@H](O)[C@@]2(O)c3ccccc3O[C@@]2(c2ccccc2)[C@@H]1c1ccccc1`, the z-score in test [1] is -0.314; in test [2], 0.358 (inactive); in [3], -0.683 (inactive); in test [5], -0.175 (inactive); in test [6], 0.653 (inactive); in [7] it was -0.306 (inactive). The figures for the z-score in test [8] and in test [9] were -0.446 (inactive) and -0.857, respectively. For the same molecule, the composite z-score in [4] is 0.154 (inactive); in test [10] it was -0.173.

For the molecule `Cc1ccc(S(=O)(=O)OC[C@H]2CN3[C@H](c4ccc(Br)cc4)[C@@H](C)CC[C@H]3C(=O)O2)cc1`, the z-score in test [1] was 0.794; in test [2], -9.35 (active); in test [3], 0.648 (inactive); in [5], 1.29 (inactive); in test [6], -1.42 (inactive); in test [7], 1.31 (inactive). Moreover, the z-score was 0.618 (inactive) in test [8] and 0.521 in [9]. In addition, the results for the composite z-score in [4] and in [10] were -0.303 (inactive) and 0.201, respectively.

As for `C[C@@H](ON=C1[C@H]2CCn3c(=O)n(-c4ccccc4)c(=O)n3[C@H]2[C@H](O)[C@@H]2O[C@H]12)c1cn([C@@H]2COC[C@H]2O)nn1`, the z-score was -0.311 in test [1]; 0.337 (inactive) in test [2]; -0.739 (inactive) in test [3]; 0.523 (inactive) in test [5]; -1.01 (inactive) in [6]; 0.0645 (inactive) in test [7]. For the same molecule, the values for the z-score in [8] and in test [9] were -0.317 (inactive) and -0.715, respectively. For the same molecule, the values for the composite z-score in test [4] and in test [10] were -0.642 (inactive) and -0.189, respectively.

As for `CCc1cc2c(nc1CC)CCN(CCC(C)=NO[C@@H](C)c1cn([C@H](CO)Cc3ccccc3)nn1)C2`, the z-score in [1] was -0.301; in [2] it was -0.841 (inactive); in test [3], -1.79 (inactive); in test [5], -0.218 (inactive); in test [6] it was 0.804 (inactive); in test [7], 0.294 (inactive). Also, the z-score is 0.67 (inactive) in [8] and 0.659 in test [9]. In addition, the composite z-score in [4] was -1.3 (inactive); in test [10], -0.0602.

For `COC(=O)CC=C[C@@H](C)[C@@H](C=NO[C@@H]1O[C@H](COC(C)=O)[C@@H](OC(C)=O)[C@H](OC(C)=O)[C@H]1OC(C)=O)OC`, the z-score in [1] is 0.992; in [2], -0.298 (inactive); in test [3] it was -0.205 (inactive); in [5], 0.0738 (inactive); in test [6], -0.0389 (inactive); in test [7], -1.03 (inactive). Also, the z-score in test [8] is -0.932 (inactive); in [9], 0.672. Besides, the composite z-score was 0.159 (inactive) in test [4] and 0.127 in [10].

Turning to `CO[C@H]1COC(=O)[C@H](C)NC(=O)[C@@H](C)COC(=O)[C@H]2CCCN2C(=O)CC=C[C@H]1C`, the z-score in test [1] was -0.384; in [2] it was -0.739 (inactive); in test [3], 0.0177 (inactive); in test [5], -0.655 (inactive); in test [6], -0.382 (inactive); in test [7], 0.491 (inactive). Also, the z-score in [8] is 0.206 (inactive); in [9] it was -0.65. The composite z-score in [4] is -2.21 (inactive); in [10], -0.354.

`CC(C)CON=C1[C@H]2CCn3c(=O)n(Cc4cc5c(cc4Cl)OCO5)c(=O)n3[C@H]2[C@H](O)[C@@H]2O[C@H]12`: the z-score in test [1] was -0.274; in [2] it was -0.761 (inactive); in [3], -0.302 (inactive); in test [5], -1.4 (inactive); in test [6], -0.471 (inactive); in [7] it was 0.42 (inactive). Besides, the z-score in [8] was -1.6 (inactive); in test [9], -0.241. Besides, the composite z-score in test [4] was -2.76 (inactive); in [10], -0.0773.

Consider `CC(C)CON=C1C[C@@H](O)[C@@H](O)[C@@H]2[C@@H]3C(=O)N(c4ccc(F)cc4F)C(=O)[C@@H]3CC[C@H]12`, for which the z-score in test [1] was 0.806; in test [2], -0.406 (inactive); in test [3] it was 0.686 (inactive); in [5], 0.246 (inactive); in test [6], -0.554 (inactive); in [7], 0.404 (inactive). Besides, the z-score was -0.382 (inactive) in test [8] and 0.17 in test [9]. Moreover, the composite z-score in [4] was -0.223 (inactive); in test [10], -0.138.

For `O=C1C[C@@H](O)[C@@H](O)[C@@H]2[C@@H]3C(=O)N(Cc4ccccc4)C(=O)[C@@H]3CC[C@@H]12`, the z-score in test [1] was 0.568; in test [2], 0.178 (inactive); in test [3] it was 0.144 (inactive); in [5], -0.425 (inactive); in [6], 0.0564 (inactive); in test [7], -0.7 (inactive). Moreover, the z-score in test [8] was -0.564 (inactive); in test [9], 0.112. Besides, the values for the composite z-score in [4] and in test [10] were 0.378 (inactive) and 0.126, respectively.

Consider `COC(=O)CC=C[C@@H](C)[C@@H](C=NOC[C@H]1O[C@H](c2ccccc2)C=C[C@@H]1Oc1ccc(OC)cc1)NS(=O)(=O)c1ccc(C)cc1`, for which the z-score in [1] was -0.659; in test [2] it was 0.642 (inactive); in [3] it was -0.0907 (inactive); in test [5], -0.0781 (inactive); in test [6] it was 0.0674 (inactive); in test [7], -1.01 (inactive). Besides, the values for the z-score in test [8] and in test [9] were -0.913 (inactive) and -0.189, respectively. Besides, the composite z-score in [4] was 0.0727 (inactive); in test [10] it was -0.167.

On to `C=CC[C@@H]1C=C[C@H](ON=C(C)CCC(=O)OC[C@H]2O[C@H](c3ccccc3)C=C[C@@H]2Oc2ccc(OC)cc2)[C@@H](CO)O1`, for which the z-score in test [1] was 0.0276; in test [2] it was 0.31 (inactive); in [3] it was -0.517 (inactive); in [5] it was 0.347 (inactive); in test [6], -0.0293 (inactive); in [7], 0.741 (inactive). Moreover, the z-score was 1.15 (inactive) in test [8] and -0.212 in [9]. Besides, the composite z-score in test [4] is -0.582 (inactive); in [10] it was -0.0272.

Consider `CCc1cc2c(nc1CC)CCN(CCC(C)=NO[C@H](C)c1cn([C@@H]3COC[C@H]3O)nn1)C2`, for which the z-score is -0.51 in [1]; 0.485 (inactive) in [2]; -1.4 (inactive) in [3]; -0.643 (inactive) in [5]; 0.431 (inactive) in test [6]; 0.415 (inactive) in [7]. The z-score in test [8] is 0.741 (inactive); in [9] it was -0.828. For the same molecule, the results for the composite z-score in [4] and in test [10] were -0.0125 (inactive) and 0.0368, respectively.
